Test results taken from PubChem BioAssay AID1025 (Sanford-Burnham Center for Chemical Genomics, 2008).
The campaign covered roughly 96,000 compounds. Fewer than 10 were called active.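 How the source made its calls: active means activation factor of at least 2 at 5 µM in the primary screen; inactive means the rest.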 Not all results are given here.

What follows are compounds tested against Cytochrome P450 2C19 (Homo sapiens) (UniProt P33261) (assay: enhancers of cytochrome P450 2C19 turnover – biochemical, luminescence, primary screen (AID 1025;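 further: 0 = wells with 2.5 mM tranylcypromine and 1 = vehicle-only wells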)). Settings: recombinant CYP2C19, luciferin-H EGE luminescence; at 5 µM; hits give high values; 0 = fully inhibited enzyme, 1 = untreated enzyme.
Cytochrome P450 2C19 (Homo sapiens), sequence (P33261 whole entry, looked up): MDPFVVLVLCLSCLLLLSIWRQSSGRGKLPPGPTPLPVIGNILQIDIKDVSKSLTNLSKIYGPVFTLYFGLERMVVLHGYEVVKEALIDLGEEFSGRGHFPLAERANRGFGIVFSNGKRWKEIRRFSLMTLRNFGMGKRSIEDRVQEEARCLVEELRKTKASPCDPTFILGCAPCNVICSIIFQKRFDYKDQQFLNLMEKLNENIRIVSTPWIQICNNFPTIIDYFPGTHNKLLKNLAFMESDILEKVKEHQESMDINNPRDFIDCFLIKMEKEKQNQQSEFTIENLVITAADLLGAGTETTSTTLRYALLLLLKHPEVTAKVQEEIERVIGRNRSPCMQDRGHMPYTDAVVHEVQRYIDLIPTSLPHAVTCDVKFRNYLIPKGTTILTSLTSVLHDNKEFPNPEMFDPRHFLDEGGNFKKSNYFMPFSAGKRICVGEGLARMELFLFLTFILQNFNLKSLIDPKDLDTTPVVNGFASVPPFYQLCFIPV

Activation factor, inactive:
CC1CCC(N2CC(=O)N(Cc3ccc4c(c3)OCO4)C(c3ccc(F)cc3)C2=O)CC1 (stereo not drawn) 0.8, C/C(=N\NC(=O)c1ccccc1C)c1ccc(N2CCOCC2)cc1 1, C=CCOc1cccc(CNn2cn[nH]c2=S)c1 0.7, COc1cc(OC)cc(C(=O)NC(=S)N2CCN(c3ccc(C(F)(F)F)cc3[N+](=O)[O-])CC2)c1 0.8, Cc1ccc(N(Cc2ccc(C(=O)Nc3ccccc3C(=O)NCc3ccco3)cc2)S(C)(=O)=O)cc1C 0.1, Cc1cc(=O)oc2ccc(OCC(=O)O)cc12 1, NC(=O)c1c(NC(=O)CSc2nnc(-c3ccco3)n2N)sc2c1CCCC2 0.7, O=C(O)/C=C/C(=O)Nc1ccc(F)cc1F 0.9, Clc1ccc(COn2c(-c3ccc(Cl)cc3Cl)nc3ncccc32)cc1 0, CCOCCn1c(C(C)C)nc2ccccc21 0.8, O=C(CCc1ccc(S(=O)(=O)N2CCOCC2)cc1)Nc1ccc2ccccc2c1 0.4, CCC(CC)C(=O)N1CC(=O)Nc2ccc(Br)cc2C1c1ccccc1 (stereo not drawn) 0.5, CC(N)C12CC3CC(CC(O)(C3)C1)C2 (stereo not drawn) 0.9, COc1ccc(C(=O)CN(C(=O)c2ccc(Cl)cc2)N2C(=O)c3ccccc3C2=O)cc1 0.6, O=C(CCN1c2ccccc2Sc2ccccc21)Nc1ccccc1 0.2, CCOc1cc(CNCCN(C)C)c(Cl)cc1OCC(=O)NCCc1ccccc1 1, Cc1cc(C(=O)Nc2c(C)nn(Cc3ccccc3)c2C)on1 0.9, CC(C)CNC(=S)NNC(=O)c1ccccc1OC(F)F 0.8, Cc1ccccc1NC(=O)C(C)c1ccc(-c2ccccc2)c(F)c1 (stereo not drawn) 0.9, Cc1ccc(CS(=O)(=O)CCC(=O)NC2CC2)cc1 0.9, O=C(NC1CCCCC1)C1CC(=O)N(CCc2ccccc2)C1 (stereo not drawn) 1.1, Cc1ccc(C2NC(=S)NC3=C2N2CCC3CC2)cc1 (stereo not drawn) 1.1, C/C(=N\NS(=O)(=O)c1ccc(Br)cc1)c1cccs1 0.3, CC1(C)CC(CC(=O)O)C(=O)O1 (stereo not drawn) 1.1, CCOC(=O)c1cnc(SC)nc1Sc1ccc(Cl)cc1Cl 0.7, CS(=O)(=O)N(CC(=O)Nc1ccc(F)cc1F)c1cccc([N+](=O)[O-])c1 0.4, CSc1ccccc1NC(=O)c1cc(C2CC2)on1 0.7, O=C(/C=C\NCC(=O)c1ccccc1)c1ccccc1 0.5, O=C(NCc1ccccn1)c1cc(-c2ccccc2Cl)on1 0.9, COc1cc(/C=N\NC(=O)CNC(=O)c2cccc([N+](=O)[O-])c2)ccc1O 0.8, COc1ccc(CC(=O)Nc2sc(Cc3ccccc3)c(C)c2C(N)=O)cc1 1, FC(F)(F)c1nnc2ccc(N3CCN(c4ccccc4)CC3)nn12 0.7, CC1CC(C)CN(C(=O)CSc2nnc(CSc3ncccn3)n2C)C1 (stereo not drawn) 1.1, Cc1cc2[nH]ncc2cc1NC(=S)NC(=O)c1ccccc1 0, CCCCCCSc1nsc(N)n1 0.5, COc1cccc(-c2cc(C(=O)N/N=C/c3ccc(OC)c(COC(C)=O)c3)c3ccccc3n2)c1 0.5, CC1=NN(C(=O)Cc2ccc(C)cc2)C(O)(c2cccnc2)C1 (stereo not drawn) 0.4, ONC(=Nc1ccccc1)c1ccccc1Cl 0.7, Oc1ccccc1CNc1ncc(Br)cc1Br 0.6, Cc1nc(SCC(=O)N2CC(=O)Nc3ccccc32)c2c(C)c(C)sc2n1 0.5, COc1ccc(C(=S)Nc2ccccc2)cc1 0.3, N#Cc1ccc(-c2ccc(F)cc2)nc1Sc1ccccc1 1, OCCNc1nc2ccccc2n1-c1ncnc2sc3c(c12)CCC3 1.1, O=C(Nc1ccc(Br)cc1)c1cccc(NC(=O)C2C3CC4OC(=O)C2C4C3)c1 (stereo not drawn) 0.8, Cc1ccc(NC(=O)N2CCC(c3nc4c(nnn4Cc4c(F)cccc4Cl)c(=O)[nH]3)CC2)cc1 0, O=C(NC1CCc2ccccc21)C12CN(Cc3ccccc3)CC1C(c1cccc([N+](=O)[O-])c1)=NO2 (stereo not drawn) 0.9, S=C1NC(c2ccccc2)=NCN1c1ccc(Br)cc1 0.5, COC(=O)c1ccc(CSc2nc3cc(Cl)ccc3o2)cc1 1.1, O=C(NCCc1ccccc1)c1ccc(NC2=NC3CS(=O)(=O)CC3S2)cc1 (stereo not drawn) 0.9, Cn1nc(-c2ccccc2)c(CSc2cccc(Cl)c2)c1Cl 0.5, CC1(C)COC(c2cccn2Cc2ccccc2Cl)=N1 1, S=c1[nH]nc(-c2ccc(Cl)cc2)n1CC1CCCO1 (stereo not drawn) 0.6, Cc1ccc(C2CC2C(=O)NN)cc1 (stereo not drawn) 0.5, N=c1c2c(-c3ccccc3)c(-c3ccccc3)oc2ncn1Cc1ccco1 0.8, O=c1[nH]c(CCl)nc2cc(-c3ccc(Cl)cc3)sc12 0.7, CCCSC(=S)NC1CCS(=O)(=O)C1 (stereo not drawn) 0.9, CC(Sc1nnc(Cc2ccc([N+](=O)[O-])cc2)o1)C(N)=O (stereo not drawn) 0.8, Cc1ccc(NC(=S)NCCN2CCOCC2)cc1 0.8, Cc1cnc(NC(=O)CSc2nnc(C)s2)s1 0.8, Cc1ccc(N2C(=O)C(Cc3ccccc3)NC2=S)cc1 (stereo not drawn) 0.6, CC1=C(C)CC(C(=O)NNC(=O)c2ccccc2O)C(C(=O)O)C1 (stereo not drawn) 1.1, CCN(CC(=O)Nc1ccccc1OC)C(=O)Cn1cnc2ccccc2c1=O 1, O=c1[nH][nH]c(C(F)(F)F)c1C=NCc1ccccc1Cl 0.1, COC(=O)c1sc2ncccc2c1OCc1ccc(Cl)cc1Cl 1, CCOC(=O)C1Sc2[nH]c(=O)sc2C(c2ccc(Cl)cc2)C1C(=O)OCC (stereo not drawn) 0.8, C=CCN(N=Nc1cccc([N+](=O)[O-])c1)c1cccc([N+](=O)[O-])c1 0.8, CC(CC(=O)Nc1cc(C(F)(F)F)ccc1Cl)c1ccccc1 (stereo not drawn) 0.4, C(=N/N1CCN(c2ccccc2)CC1)/c1cccs1 0.5, CC1(C)CC(=O)C(C=NCCN2CCN(C(=S)Nc3cccc(Cl)c3)CC2)=C(O)C1 0.4, O=C(C1=C(O)C(=O)N(Cc2ccccc2)C1c1ccco1)c1ccco1 (stereo not drawn) 1.2, Nc1nc(C23CC4CC(CC(C4)C2)C3)cs1 0.6, CC(C)N(c1ccccc1)c1ncnc(NCCC(=O)O)c1[N+](=O)[O-] 0.4, CC1=C(C(N)=O)C(c2sccc2C)n2nnnc2N1 (stereo not drawn) 0.9
